# Test results published in paper PMC4336329 (PLoS ONE, 2015).
# Out of some 310,000 compounds screened, about 14,000 (4.5%) showed an effect of 50% or more. The effect is printed as a negative number. The full list was thinned out, with strong results kept by preference.
# Target: human ether-à-go-go-related gene (hERG) potassium channel (human, UniProt Q12809)
# Experiment: primary screen, population patch clamp on CHO cells stably expressing hERG; higher = less effect of the substance
# Procedure: Briefly, Chinese hamster ovary (CHO) cells stably expressing the hERG channel were dislodged from tissue culture flasks and dispensed into PPC plates. […] During the recording, background leak currents were estimated by a 100 ms step to -80 mV from an initial holding potential of -70 mV and subtracted from the subsequent current measurement. The campaign was conducted in two phases using slight differences in recording protocol. In the first phase, the initial voltage pulse used a 100 ms step to -30 mV from a holding potential of -70 mV, a 2 s conditioning step to +25 mV, and a 2 s test step to -30 mV. During the second phase of the screen, the potential during the conditioning step was raised to +45 mV. In both phases of the campaign, a secondary voltage pulse was applied using the same parameters as the second phase initial pulse. The initial and secondary pulses were applied in the absence of compound, and upon application of 1 μM and 10 μM test concentrations. […]
# 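Further: peak tail current of the secondary pulse compared with the same well before compound.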
# Chain of human ether-à-go-go-related gene (hERG) potassium channel (Q12809 whole entry, looked up): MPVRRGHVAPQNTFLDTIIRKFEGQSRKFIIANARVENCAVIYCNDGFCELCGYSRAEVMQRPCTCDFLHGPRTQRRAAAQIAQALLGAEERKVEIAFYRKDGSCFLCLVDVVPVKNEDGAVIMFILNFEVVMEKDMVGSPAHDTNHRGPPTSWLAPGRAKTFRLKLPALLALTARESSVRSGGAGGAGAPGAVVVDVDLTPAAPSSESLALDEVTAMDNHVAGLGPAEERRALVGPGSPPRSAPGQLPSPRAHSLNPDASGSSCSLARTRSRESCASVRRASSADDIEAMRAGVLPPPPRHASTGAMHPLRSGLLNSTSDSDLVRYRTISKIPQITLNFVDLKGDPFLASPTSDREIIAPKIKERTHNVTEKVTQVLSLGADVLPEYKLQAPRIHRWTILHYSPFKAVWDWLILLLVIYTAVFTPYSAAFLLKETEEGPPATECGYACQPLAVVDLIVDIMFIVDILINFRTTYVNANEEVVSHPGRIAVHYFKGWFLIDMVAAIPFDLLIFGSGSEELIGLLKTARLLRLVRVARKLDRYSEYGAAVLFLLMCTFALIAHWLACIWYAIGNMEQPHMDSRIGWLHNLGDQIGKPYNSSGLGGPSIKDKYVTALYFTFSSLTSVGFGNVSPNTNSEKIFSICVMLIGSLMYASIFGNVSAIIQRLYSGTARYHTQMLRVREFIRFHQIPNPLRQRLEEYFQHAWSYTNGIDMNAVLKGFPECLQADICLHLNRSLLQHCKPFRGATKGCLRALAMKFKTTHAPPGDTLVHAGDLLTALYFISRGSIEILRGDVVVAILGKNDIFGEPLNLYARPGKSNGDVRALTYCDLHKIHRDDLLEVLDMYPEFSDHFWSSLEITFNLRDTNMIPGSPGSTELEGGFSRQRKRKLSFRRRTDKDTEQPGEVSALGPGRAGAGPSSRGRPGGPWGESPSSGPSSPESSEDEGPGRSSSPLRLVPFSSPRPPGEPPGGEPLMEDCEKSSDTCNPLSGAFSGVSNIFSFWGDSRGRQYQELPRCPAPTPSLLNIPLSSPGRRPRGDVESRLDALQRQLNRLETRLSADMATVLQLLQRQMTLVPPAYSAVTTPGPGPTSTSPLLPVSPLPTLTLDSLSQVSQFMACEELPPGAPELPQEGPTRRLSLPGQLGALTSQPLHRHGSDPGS
row,SMILES,"hERG current change (%, negative = inhibition) at 10uM"
1,CCC(COC)NCc1cn(-c2ccc(OC)cc2)nc1-c1cccc(F)c1 (centres unmarked),-70.3%
2,c1cc2c(cc1-c1[nH]ncc1CN1CC3C[C@@H]4CC1C[C@H](C3)C4)OCO2,-44.3%
3,O=C(N/N=C\c1cccnc1)C1c2ccccc2Oc2ccccc21,0.415%
4,CCCn1c(N)c(C(=O)CSc2nnc(Cc3cccs3)n2C2CC2)c(=O)n(C)c1=O,-0.534%
5,O=C(c1ccc(C(F)(F)F)cc1)C1CCCN(C(=O)CCc2ccncc2)C1 (centres unmarked),-59.4%
6,O=C(Nc1nc2ccc(Cl)cc2s1)C1CC1,28.7%
7,O=C(O)CCC(=O)Nc1sc2c(c1C(=O)NC1CCCC1)CCCC2,5.76%
8,COc1ccc(S(=O)(=O)N/N=C(/C)c2ccncc2)cc1OC,-1.27%
9,O=C(COc1ccc(S(=O)(=O)NC2CCCCC2)cc1)NCc1cccnc1,2.91%
10,CSc1nc2nc3c(c(=O)n2[nH]1)CN(Cc1ccccc1)CC3,-20.5%
11,Cc1ccc(NC(=O)C(c2ccccc2)N2CCN(CC(=O)N3CCOCC3)CC2)cc1 (centres unmarked),-43%
12,N#Cc1ccc(-c2ccc(OCC(=O)NCC(=O)Nc3ccc(F)c(F)c3F)cc2)cc1,-7.98%
13,C1CCC(OCCN2CCN(CCOC3CCCCC3)CC2)CC1,-37.1%
14,O=C(COc1ccc(Cl)cc1)N(Cc1cccs1)C1CCS(=O)(=O)C1 (centres unmarked),-48.1%
15,COc1cc(NC(=O)C2CC2)c(OC)cc1NC(=O)CCC(=O)NC1CCN(Cc2ccccc2)CC1,2.82%
16,COc1ccc(OC)c(NC(=O)Cc2coc3cc(C)cc(C)c23)c1,1.9%
17,COC(=O)c1cc(NC(=O)CN(c2ccc3c(c2)OCO3)S(C)(=O)=O)ccc1Cl,-8.58%
18,O=C(c1cccc(N2C(=O)C3C4C=CC(C4)C3C2=O)c1)N1CCN(c2ccccc2)CC1 (centres unmarked),-1.68%
19,CCn1c(SCC(=O)Nc2nc(C)c(C)s2)nnc1-c1cccnc1,-26.2%
20,CC(=O)c1ccc(N2CCN(CC(O)c3ccccc3)CC2)cc1 (centres unmarked),-11.6%
21,Cc1ccc(-c2nnc(Nc3ccc4c(c3)nc(C)n4C)c3ccccc23)cc1,5.03%
22,COc1ccc(CCNC(=O)c2cc3c(=O)n4cccc(C)c4nc3n(CC3CCCO3)c2=N)cc1 (centres unmarked),-75.2%

row,SMILES,"hERG current change (%, negative = inhibition) at 10uM"
1,Cc1cc(=O)oc(C)c1C(=O)N[C@@H]1CCCCNC1=O,7.72%
2,CCn1cc(C(=O)Nc2ccc(C)cc2[N+](=O)[O-])c(C)n1,5.23%
3,COc1ccccc1C(=O)OCn1nnc2ccccc2c1=O,-1.17%
4,Cc1ccc(CNC(=O)C23CN(Cc4ccccc4)CC2C(c2ccc([N+](=O)[O-])cc2)=NO3)cc1 (centres unmarked),-43.7%
5,Cc1cnc(-c2nnc(N(C)C(=O)C3CCCO3)s2)cn1 (centres unmarked),2.91%
6,COC(=O)c1c(C)[nH]c(C(=O)OC(C)C(=O)N(C)C2CCCCC2)c1C (centres unmarked),-2.13%
7,CCS(=O)(=O)N1CCN(Cc2c[nH]c3ccccc23)CC1.O=C(O)C(=O)O,5.44%
8,Cc1nc2cc(NS(=O)(=O)c3c(C)c(C)cc(C)c3C)ccc2s1,3.47%
9,COc1cccc(Nc2cc(C)nc3nc(C)nn23)c1,-12.8%
10,CCN(CC)c1ccc(NC(=O)CSc2ccsc2[N+](=O)[O-])c(C)c1,5.74%
11,Cc1ccnc(NC(=O)CN(C)S(=O)(=O)c2cccc3nsnc23)c1,7.8%
12,CCOCc1[nH]c(=S)[nH]c(=O)c1Cc1ccc(OC(C)C)cc1,-58.8%
13,CCN(CC)CCNC(=O)c1cn(-c2ccccc2)nc1-c1cccs1.Cl,-69%
14,CCN(C(=O)Cn1cnc2cc([N+](=O)[O-])ccc2c1=O)C1CCS(=O)(=O)C1 (centres unmarked),1.53%
15,CC(C)(C)[C@H]1CCC(=O)N([C@H](CSc2ccccc2)Cc2ccccc2)CC1,-3.06%
16,Cn1c(CN2CCN(c3ccccc3NS(C)(=O)=O)CC2)nc2ccccc21,-61.5%
17,Cc1ccc(C(=O)N/C(=C\c2ccc(Cl)cc2)C(=O)NCCCN2CCOCC2)cc1,-72.5%
18,C=CCNc1c2c(nc3ncnn13)CC(C)CC2 (centres unmarked),-14.8%
19,COc1ccccc1CN(C)C(=O)c1cc(-c2cc(OC)c(OC)c(OC)c2)nc2ccccc12,12.9%
20,CCOC(=O)c1sc2nc(CSc3ccccc3)nc(N3CCC(C(N)=O)CC3)c2c1C,17.5%
21,COc1ccc2c(c1OC)CN(C)CCc1cc3c(cc1C(O)C2)OCO3 (centres unmarked),-27.1%
22,Cc1cc(NNC(=O)Nc2cccc(Cl)c2)nc2c1c(C)nn2C,3.56%
